Results: PubChem BioAssay AID504912 (The Scripps Research Institute Molecular Screening Center, 2011)
The list shows a part of the results. Unmarked numbers belong to inactive results. How the calls were made is not given here.

Test: inverse agonists of MOR-DOR heterodimerization, counter-screen for HTR5A inverse agonist project, cell-based, luminescence (AID 504912);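 further: 0% = cells with DMSO and 100% = wells without cells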
Conditions: U2OS counter-screen cells, complementation luminescence; at 9.3 µM; hits give high values

Row | Compound | inhibition [%]
1 | CCCCCCCCc1c(O)nc(-n2[nH]c(C)c(CCO)c2=O)[nH]c1=O | -29.4
2 | Cc1noc(C)c1COc1cccc(C(=O)Nc2cccnc2)c1 | 3.69
3 | Cc1cc(C)n(-c2ccc(Cl)c(C(=O)O)n2)n1 | -60.3
4 | CCOC(=O)NC(=O)C(=CNc1cccc(OC)c1)C(=O)NC(=O)OCC | -172
5 | COc1ccc(-c2nnc(SC(C)C(=O)NC3CC3)o2)cc1 (configuration not stated) | -19.6
6 | O=C(/C=C/c1ccc(Cl)c([N+](=O)[O-])c1)c1ccc(O)cc1 | -15.2
7 | O=c1ccc2c(-c3ccccc3S(=O)(=O)O)c3ccc(O)c(O)c3oc-2c1O | -10.2
